This is an account of results in ChEMBL document CHEMBL3433997, “St. Jude Leishmania screening dataset” (2016).

This experiment deals with Solute carrier family 2, facilitated glucose transporter member 1 (Homo sapiens) (UniProt P11166). As to the kind of experiment: ST_JUDE_LEISH: Cytotoxicity at 2uM final concentration against transgenic Leishmania Mexicana promastigotes LmGLUT1 that are glucose transport deficient and complemented with the human glucose transporter GLUT1. Activity is measured by DNA content using SYBR green in vitro. The class given is functional.
Solute carrier family 2, facilitated glucose transporter member 1 (Homo sapiens), sequence (P11166 whole entry): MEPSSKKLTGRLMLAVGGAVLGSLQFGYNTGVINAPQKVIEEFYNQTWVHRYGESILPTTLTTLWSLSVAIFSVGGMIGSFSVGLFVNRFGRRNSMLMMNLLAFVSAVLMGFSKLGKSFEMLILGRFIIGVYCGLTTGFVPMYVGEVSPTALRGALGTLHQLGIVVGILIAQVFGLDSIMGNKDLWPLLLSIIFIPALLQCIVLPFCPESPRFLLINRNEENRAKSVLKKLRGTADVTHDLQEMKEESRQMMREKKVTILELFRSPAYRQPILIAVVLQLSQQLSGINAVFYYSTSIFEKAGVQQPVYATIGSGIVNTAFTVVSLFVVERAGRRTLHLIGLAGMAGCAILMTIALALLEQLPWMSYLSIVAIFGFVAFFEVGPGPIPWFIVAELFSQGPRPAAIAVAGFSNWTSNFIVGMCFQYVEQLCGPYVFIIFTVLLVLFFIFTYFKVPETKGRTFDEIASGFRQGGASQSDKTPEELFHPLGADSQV
The term inhibition denotes the relative decrease from the control value, in per cent. For `COc1ccc(NC(=O)c2ccc(Br)c(C)c2)cc1N1CCN(CCCCc2ccccc2)CC1`, the inhibition is 1.19%.
`CC(C)C[C@@H](/C=N/N1CCOC1=O)NC(=O)[C@H](CC(C)C)NC(=O)c1ccc(OCCN2CCOCC2)cc1`: the inhibition turned out to be 1.39%.
The value for `O=C(Cc1ccc([N+](=O)[O-])cc1)N1CCc2cc3nccc(N4CCN5CCC[C@@H]5C4)c3cc21` was 1.21%.
The value for `O=C(/C=C/c1ccc(Cl)c(Cl)c1)N1CCC(CCN2CCC(c3c[nH]c4cc5c(cc34)OCO5)CC2)CC1` was 0.05%.
For `CCNc1cc(C(=O)N[C@@H](Cc2ccoc2)[C@H](O)CNC(C)CCCC(C)C)cc(N2CCCCS2(=O)=O)c1` (stereo not given in full) the value was 1.42%; for `CC(C)(C)C1CC(=O)CC2C(=O)N(C3CCCCC3)C(=O)C21` (stereo not given), 4.51%; for `COc1ccc(-c2cccc(NC(=O)c3cccc(Cl)c3)c2)cc1CN(C)CCN(C)C`, 1.29%.
With `COc1ccc(CNCCc2cccs2)cc1-c1ccc(S(=O)(=O)NCCN2CCCC2)cc1`, the inhibition amounted to 5.85%.
On to `FC(F)(F)CNc1nc(Nc2ccc3ncccc3c2)nc2[nH]ccc12`, for which the inhibition came out at 21.8%.
Regarding `COc1cc(Cc2cnc(N)nc2N)cc(OCCCCCC(N)=O)c1OC`, the inhibition is -0.36%.
The value for `Cc1cccc(Nc2nccc(NCC(O)c3ccc(C(F)(F)F)cc3)n2)c1` (stereo not given) was 10.6%.
With `COc1ccc(CNC(=O)c2cnc3cc(-c4c(C)noc4C)ccc3c2Nc2ccccc2C(C)(C)C)cc1`, the inhibition amounted to 3.17%.
The value for `CC(C)c1ccc(OCC(O)CN(C)C(C)C(O)c2ccccc2)c(Br)c1` (stereo not given) was 5.55%; that for `O=C(/C=C/c1ccc(-c2nc3ccc(Cl)cc3[nH]2)cc1)NC1CCN(Cc2ccccc2)CC1` was 1.24%; that for `O=C(Nc1ccccc1)N1CCC(CN2CCOC(c3ccccc3)(c3ccccc3)C2)CC1` was 7.91%.
Consider `Fc1ccc(-c2cc3ncnc(N4CCN(CCN5CCCC5)CC4)c3s2)cc1`, for which the inhibition is 14.6%.
The value for `CCc1nc2c(cnn2CC)c(NC2CCOCC2)c1CNC(=O)c1ccoc1C` was 6.4%; that for `Cc1cc(NC2CCN(CC3CCCCC3)CC2)nc(Nc2ccccc2Cl)n1` was 2.86%.
With `Fc1cc(Cl)ccc1Nc1ccnc2cc(I)ccc12`, the inhibition came out at 2.92%.
With `CCc1cn2c3c(cc(C(=O)N[C@@H](Cc4ccccc4)[C@H](O)CNC4CCOCC4)cc13)N(C(C)C)S(=O)(=O)CC2`, the inhibition was -1.49%.
Turning to `CCCC(=O)Nc1ccc(OCCN(Cc2ccccc2OC(F)(F)F)c2ccc(C(F)(F)F)c(C#N)c2)cc1`, the inhibition worked out at 3.46%.
Turning to `Cc1ccc(CN2CCCCC(NC(=O)c3cc4ccccc4s3)C2)cc1` (stereo not given), the inhibition worked out at 0.16%.
As for `COc1ccc2c(NCCc3ccccc3)cc(-c3ccccc3)nc2c1`, the inhibition worked out at 9.93%.
As to `O=S(=O)(c1cc(Cl)sc1Cl)N(CCC(O)(C(F)(F)F)C(F)(F)F)Cc1cccc(O)c1`, the inhibition turned out to be 0.79%.
On to `COc1ccc(-c2ccc(Nc3cccc(S(=O)(=O)CCN4CCC(CCN(C)C)CC4)c3)nc2)cn1`, for which the inhibition is -2.17%.
In the case of `Cc1ccc(CN2CCCN(Cc3cccc(NC(=O)c4ccc(Cl)c(Cl)c4)c3)CC2)cc1`, the inhibition is -1.13%.
Consider `Cc1nc(C)c(CC(=O)Nc2cccc(-c3cccc(-c4nc5cccc(C)c5[nH]4)c3)c2)s1`, for which the inhibition was -1.73%.
Regarding `CCn1c(-c2nonc2N)nc2c(Cl)ncc(O[C@H](CCN)c3ccccc3F)c21`, the inhibition was 58.6%.
Regarding `FC(F)(F)c1ccc(/C=C/c2cncnc2Nc2ccc3[nH]c(Cc4ccccc4)nc3c2)cc1`, the inhibition was found to be 4.97%.
In the case of `CCCCCCNCCOc1ccc(-c2nc(-c3ccccc3)c(-c3ccccc3)[nH]2)cc1`, the inhibition came to 4.61%.
With `Cc1c(Cn2ncc(N3CCC(N)CC3)c(Cl)c2=O)cccc1NC(=O)Nc1ccc(-c2ccccc2)cc1`, the inhibition is 3.52%.
Take `O=C1C[C@@H]([S+]([O-])Cc2nccs2)N1CCOCCCCCCc1ccc(Cl)cc1` (stereo not given in full): the inhibition amounted to 9.09%.
For `COc1ccc2cc(-c3nc(-c4c(Cl)cccc4Cl)[nH]c3-c3ccnc(NCCCN4CCCCC4C)c3)ccc2c1` (stereo not given), the inhibition stood at 0.59%.
Consider `CN1CC=C(c2csc3ccc(NC(=O)Nc4ccc(-c5ccncc5)c5ccccc45)cc23)CC1`, for which the inhibition amounted to 3.83%.
For `Cc1cc(NC(=O)Nc2ccc(C#N)cc2)c2ccccc2n1` the value was 1.79%; for `O=C(NCCCCN1CCC(c2ccc3c(c2OCCO)CCCC3)CC1)c1ccc2oc(-c3ccc(C(F)(F)F)cc3)cc2c1`, 1.2%; for `O=C(/C=C/c1cccc(Cl)c1)N1CCC(C(O)CN2CCC3(CC2)CN(C(=O)/C=C/c2cccc(Cl)c2)c2ccccc23)CC1` (stereo not given), 0.54%.
The value for `O=C(CC(c1ccccc1)c1ccccc1O)N1CCOCC1` (stereo not given) was 0.4%; that for `COc1cc2c(c(Cl)c1OC)CCN(Cc1ccccc1)CC2c1ccc(C(N)=O)cc1` (stereo not given) was 2.24%.
For `O=C(Nc1ccc(Cl)c(C(F)(F)F)c1)NC1CCN(CCCCCNC(=O)C2CC2c2ccc(Cl)c(Cl)c2)CC1` (stereo not given) the value was 7.55%.
